PubChem BioAssay AID1159580 (chemical genetic matrix, 2015)
Out of some 5,500 compounds screened, about 2,000 (36%) were called active. About 18% were inconclusive and are not listed. No stated cut-off is given here; in the data, active means normalized growth mostly below about 0.91 (no sharp cut-off); inconclusive means no clear call, values can overlap the other calls; inactive means mostly above about 0.92. The list shows a part of the results.

Assay: chemical genetic growth profiling, strain panel (AID 1159580);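 further: tested at 20 µM; growth read once vehicle control cultures reached saturation at 30 °C; 1 = growth at the plate median or of vehicle wells; lower values mean less growth of the strain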
Details: growth OD
[1] = S. cerevisiae deletion strains, locus YDL101C, strain DUN1, active compounds read low
[2] = S. cerevisiae deletion strains, locus YHR030C, strain SLT2, active compounds read low

Measured: normalized growth

CN(C(=O)N(C)c1ccc(Cl)cc1C(=O)c1ccccc1Cl)c1ccc(Cl)cc1C(=O)c1ccccc1Cl
inactive: S. cerevisiae deletion strains, locus YHR205W, strain SCH9, active compounds read low 0.716 | S. cerevisiae deletion strains, locus YJL128C, strain PBS2, active compounds read low 0.867 | S. cerevisiae deletion strains, locus YPR111W, strain DBF20, active compounds read low 0.874
active: S. cerevisiae deletion strains, locus YAR019C, strain CDC15, active compounds read low 0.84 | S. cerevisiae deletion strains, locus YBL105C, strain PKC1, active compounds read low 0.85 | S. cerevisiae deletion strains, locus YBR135W, strain CKS1, active compounds read low 0.85 | S. cerevisiae deletion strains, locus YBR136W, strain MEC1, active compounds read low 0.832 | S. cerevisiae deletion strains, locus YBR160W, strain CDC28, active compounds read low 0.853 | S. cerevisiae deletion strains, locus YDL017W, strain CDC7, active compounds read low 0.851 | S. cerevisiae deletion strains, locus YDL028C, strain MPS1, active compounds read low 0.835 | [1] 0.847 | S. cerevisiae deletion strains, locus YDL108W, strain KIN28, active compounds read low 0.831 | S. cerevisiae deletion strains, locus YDL132W, strain cdc53, active compounds read low 0.853 | S. cerevisiae deletion strains, locus YDL214C, strain PRR2, active compounds read low 0.471 | S. cerevisiae deletion strains, locus YDR052C, strain DBF4, active compounds read low 0.855 | S. cerevisiae deletion strains, locus YDR054C, strain cdc34, active compounds read low 0.805 | S. cerevisiae deletion strains, locus YDR226W, strain ADK1, active compounds read low 0.86 | S. cerevisiae deletion strains, locus YDR477W, strain SNF1, active compounds read low 0.467 | S. cerevisiae deletion strains, locus YER123W, strain YCK3, active compounds read low 0.388 | S. cerevisiae deletion strains, locus YER133W, strain GLC7, active compounds read low 0.447 | S. cerevisiae deletion strains, locus YFL009W, strain cdc4, active compounds read low 0.848 | S. cerevisiae deletion strains, locus YFL029C, strain CAK1, active compounds read low 0.828 | S. cerevisiae deletion strains, locus YFR003C, strain YPI1, active compounds read low 0.85 | S. cerevisiae deletion strains, locus YFR019W, strain FAB1, active compounds read low 0.577 | S. cerevisiae deletion strains, locus YFR028C, strain CDC14, active compounds read low 0.841 | S. cerevisiae deletion strains, locus YGR040W, strain KSS1, active compounds read low 0.462 | S. cerevisiae deletion strains, locus YGR052W, strain FMP48, active compounds read low 0.46 | S. cerevisiae deletion strains, locus YGR092W, strain DBF2, active compounds read low 0.242 | [2] 0.49 | S. cerevisiae deletion strains, locus YHR079C, strain IRE1, active compounds read low 0.463 | S. cerevisiae deletion strains, locus YHR082C, strain KSP1, active compounds read low 0.492 | S. cerevisiae deletion strains, locus YIL147C, strain SLN1, active compounds read low 0.826 | S. cerevisiae deletion strains, locus YJL095W, strain BCK1, active compounds read low 0.417 | S. cerevisiae deletion strains, locus YJL157C, strain FAR1, active compounds read low 0.51 | S. cerevisiae deletion strains, locus YJR016C, strain ILV3, active compounds read low 0.883 | S. cerevisiae deletion strains, locus YJR066W, strain TOR1 (second series), active compounds read low 0.518 | S. cerevisiae deletion strains, locus YJR066W, strain TOR1, active compounds read low 0.381 | S. cerevisiae deletion strains, locus YKL048C, strain ELM1, active compounds read low 0.605 | S. cerevisiae deletion strains, locus YKL067W, strain YNK1, active compounds read low 0.525 | S. cerevisiae deletion strains, locus YKL101W, strain HSL1, active compounds read low 0.524 | S. cerevisiae deletion strains, locus YKL193C, strain SDS22, active compounds read low 0.832 | S. cerevisiae deletion strains, locus YKL203C, strain TOR2, active compounds read low 0.457 | S. cerevisiae deletion strains, locus YLR113W, strain HOG1, active compounds read low 0.447 | S. cerevisiae deletion strains, locus YLR133W, strain CKI1, active compounds read low 0.582 | S. cerevisiae deletion strains, locus YLR403W, strain SFP1, active compounds read low 0.592 | S. cerevisiae deletion strains, locus YML070W, strain DAK1, active compounds read low 0.446 | S. cerevisiae deletion strains, locus YMR001C, strain CDC5, active compounds read low 0.838 | S. cerevisiae deletion strains, locus YMR205C, strain PFK2 (second series), active compounds read low 0.549 | S. cerevisiae deletion strains, locus YMR277W, strain FCP1, active compounds read low 0.825 | S. cerevisiae deletion strains, locus YNL006W, strain LST8, active compounds read low 0.855 | S. cerevisiae deletion strains, locus YNL020C, strain ARK1, active compounds read low 0.527 | S. cerevisiae deletion strains, locus YNL161W, strain CBK1, active compounds read low 0.852 | S. cerevisiae deletion strains, locus YNL183C, strain NPR1, active compounds read low 0.412 | S. cerevisiae deletion strains, locus YNL207W, strain RIO2, active compounds read low 0.825 | S. cerevisiae deletion strains, locus YNL222W, strain SSU72, active compounds read low 0.846 | S. cerevisiae deletion strains, locus YNL307C, strain MCK1 (second series), active compounds read low 0.412 | S. cerevisiae deletion strains, locus YOL078W, strain AVO1, active compounds read low 0.845 | S. cerevisiae deletion strains, locus YOL136C, strain PFK27, active compounds read low 0.51 | S. cerevisiae deletion strains, locus YOR061W, strain CKA2, active compounds read low 0.477 | S. cerevisiae deletion strains, locus YOR119C, strain RIO1, active compounds read low 0.483 | S. cerevisiae deletion strains, locus YOR231W, strain MKK1, active compounds read low 0.455 | S. cerevisiae deletion strains, locus YOR329C, strain SCD5, active compounds read low 0.846 | S. cerevisiae deletion strains, locus YPL031C, strain PHO85, active compounds read low 0.441 | S. cerevisiae deletion strains, locus YPL153C, strain RAD53, active compounds read low 0.369 | S. cerevisiae deletion strains, locus YPL204W, strain HRR25, active compounds read low 0.487 | S. cerevisiae deletion strains, locus YPL209C, strain IPL1, active compounds read low 0.855 | S. cerevisiae deletion strains, locus YPL256C, strain CLN2, active compounds read low 0.508 | S. cerevisiae deletion strains, locus YPR025C, strain CCL1, active compounds read low 0.856 | S. cerevisiae deletion strains, locus YPR106W, strain ISR1, active compounds read low 0.868 | S. cerevisiae deletion strains, strain NNK1, active compounds read low 0.855 | S. cerevisiae deletion strains, strain TSCII, active compounds read low 0.818

COC(=O)c1ccc(Cl)cc1N(Cc1ccccc1)S(C)(=O)=O
inactive: S. cerevisiae deletion strains, locus YAL013W, strain DEP1, active compounds read low 1.01 | S. cerevisiae deletion strains, locus YBR229C, strain ROT2, active compounds read low 1.02 | [1] 0.998 | S. cerevisiae deletion strains, locus YDL134C, strain PPH21, active compounds read low 1 | S. cerevisiae deletion strains, locus YDR150W, strain NUM1, active compounds read low 0.934 | S. cerevisiae deletion strains, locus YEL061C, strain CIN8, active compounds read low 1 | S. cerevisiae deletion strains, locus YGR078C, strain PAC10, active compounds read low 0.992 | S. cerevisiae deletion strains, locus YGR229C, strain SMI1, active compounds read low 0.999 | [2] 1.11 | S. cerevisiae deletion strains, locus YHR087W, strain rtc3, active compounds read low 1 | S. cerevisiae deletion strains, locus YJL187C, strain SWE1, active compounds read low 1 | S. cerevisiae deletion strains, locus YJR075W, strain HOC1, active compounds read low 0.968 | S. cerevisiae deletion strains, locus YLR039C, strain RIC1, active compounds read low 1.03 | S. cerevisiae deletion strains, locus YLR058C, strain SHM2 (second series), active compounds read low 1.01 | S. cerevisiae deletion strains, locus YLR085C, strain ARP6, active compounds read low 1.05 | S. cerevisiae deletion strains, locus YLR262C, strain YPT6, active compounds read low 1 | S. cerevisiae deletion strains, locus YML094W, strain GIM5, active compounds read low 1.02 | S. cerevisiae deletion strains, locus YMR219W, strain ESC1, active compounds read low 1 | S. cerevisiae deletion strains, locus YMR263W, strain SAP30, active compounds read low 0.929 | S. cerevisiae deletion strains, locus YNL128W, strain TEP1, active compounds read low 1.02 | S. cerevisiae deletion strains, locus YNL153C, strain GIM3, active compounds read low 1 | S. cerevisiae deletion strains, locus YNL298W, strain CLA4 (second series), active compounds read low 1.04 | S. cerevisiae deletion strains, locus YNL322C, strain KRE1, active compounds read low 0.985 | S. cerevisiae deletion strains, locus YNR030W, strain Alg12, active compounds read low 1.02 | S. cerevisiae deletion strains, locus YOL006C, strain TOP1, active compounds read low 1.14 | S. cerevisiae deletion strains, locus YPL055C, strain LGE1, active compounds read low 0.923 | S. cerevisiae deletion strains, locus YPL241C, strain CIN2, active compounds read low 1.03 | S. cerevisiae deletion strains, locus YPR135W, strain CTF4, active compounds read low 1.17 | S. cerevisiae strains, strain wild type, active compounds read low 1.03
